Cycloheximide cs: counter-screen for Shiga toxin inhibitors: cycloheximide protein synthesis inhibition. 300,000 tested, 12% active. max response, %. cell reporter, cycloheximide protein synthesis inhibition counterscreen; in the data active means max response mostly above about 13%, no sharp cut-off; inactive means mostly below about 14%; further: read at 38.3 µM for the half of the compounds with a filed dose; 0% is about no effect
Giardia FBPA inh-1: Giardia lamblia aldolase inhibition; A8B2U2; purified Giardia FBPA; Potency, µM (doses to about 59.6 µM), for inactives: at the top dose activity, negative = inhibition, most hits filed as inhibitors; 290,000 tested, 0.71% active; AID 2451; further: potency means the concentration at half of the fitted maximal effect; on the % scale 0 is the no-effect control and ±100 the full control effect; nearly all actives have a fitted effect of over 55% in size
Target sequence (A8B2U2 whole entry, looked up): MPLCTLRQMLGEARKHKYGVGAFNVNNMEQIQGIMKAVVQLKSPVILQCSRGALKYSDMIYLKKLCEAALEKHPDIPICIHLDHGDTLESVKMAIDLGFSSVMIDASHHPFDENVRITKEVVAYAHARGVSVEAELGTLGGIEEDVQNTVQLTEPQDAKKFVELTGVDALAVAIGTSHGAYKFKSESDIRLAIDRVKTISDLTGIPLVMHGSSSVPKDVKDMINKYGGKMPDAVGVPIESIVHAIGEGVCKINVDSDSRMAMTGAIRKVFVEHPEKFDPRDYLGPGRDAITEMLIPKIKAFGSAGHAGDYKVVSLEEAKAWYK
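Giardia FBPA (40 nM reagent) was preincubated 10 min at RT with compound (up to 57.5 uM final), then substrate plus GAPDH/TPI/NAD/arsenate coupling system with diaphorase/resazurin was added; resorufin fluorescence (525/598 nm) was read after 20 min.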
LmPK inh: blocks Leishmania mexicana pyruvate kinase activity. Potency, µM (highest dose often 57.5 µM), without a hit: at the highest dose activity change, negative = inhibition, hits mostly inhibitors. purified LmPK, Kinase-Glo ATP luminescence, 1 h. Q27686. 290,000 tested, 0.37% active; further: potency means the concentration at half of the fitted maximal effect; on the % scale 0 is the no-effect control and ±100 the full control effect
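qHTS format; LmPK 0.1 nM; substrates PEP 0.5 mM and ADP 0.1 mM. One-hour room-temperature incubation, then coupled luciferase luminescence; 0.5 nM enzyme wells mark activation.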
Shiga toxin inh: Shiga toxin inhibition. inhibition, % at 38.7 µM. 290,000 tested, 9.2% active. Vero cells, Shiga toxin protein synthesis inhibition reporter; in the data active means inhibition mostly above about 28%, no sharp cut-off; inactive means mostly below about 43%; further: 0% is about no effect
Tb PYK inh: blocks Trypanosoma brucei pyruvate kinase; Q57TT1; 410,000 tested, 0.12% active; TbPYK enzyme, Kinase-Glo Plus ATP luminescence, 45 min; AID 624173; Potency, µM (highest dose often 76.8 µM), without a hit: at the highest dose activity, negative = inhibition, usual class: inhibitors; further: potency means the concentration at half of the fitted maximal effect; on the % scale 0 is the no-effect control and ±100 the full control effect; nearly all actives have a fitted effect of over 50% in size
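T. brucei PYK with substrate was exposed to pin-transferred compounds across a concentration series, then started with 130 uM ADP (final). After 45 min at room temperature, Kinase-Glo Plus luminescence was read, normalized and curve-fitted.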
RE007 growth inh: less growth of the S. pombe RE007 Vpr strain | S. pombe RE007 Vpr strain, BacTiter-Glo ATP luminescence, 24 h | Potency, µM (series often up to 92.2 µM), without a hit: top-dose activity change, negative = less growth, actives largely listed as inhibitors | 360,000 tested, 0.21% active | AID 651644; active means well fitted falling curve with a large enough effect; inconclusive means small, poorly fitted or top-dose-only effect; inactive means no such curve, though single readings can be large or run the other way; further: potency means the concentration at half of the fitted maximal effect; on the % scale 0 is the no-effect control and ±100 the full control effect; nearly all actives have a fitted effect of over 50% in size
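Fission yeast strain RE007, carrying one chromosomally integrated HIV-1 vpr copy, was seeded at OD 0.01 in PMG+AL medium with 23 nL pinned compound. After 24 h at 30 °C and 99% humidity, viability was read by BacTiter-Glo luminescence.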
Giardia growth: inhibitors of Giardia lamblia growth | shares compounds with Giardia FBPA inh-1 | Potency, µM (series often up to 57.5 µM), without a hit: at the highest dose activity change, negative = inhibition, actives largely listed as inhibitors | 1,500 tested, 5% active | Giardia lamblia trophozoite growth inhibition;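 further: potency means the concentration at half of the fitted maximal effect; trophozoites exposed to compound for 48 h at 37 °C; on the % scale 0 is the no-effect control and ±100 the full control effect; nearly all actives have a fitted effect of over 70% in size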
Mammal cell tox: toxic to mammalian cells in Giardia aldolase counter-screen; 1,500 tested, 4% active; AID 2786; mammalian cell viability counter-screen, qHTS; Potency, µM (highest dose often 57.5 µM), for inactives: at the highest dose viability change, negative = toxicity, hits mostly inhibitors; shares compounds with Giardia FBPA inh-1;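 further: Chinese hamster ovary cells used as mammalian cytotoxicity surrogate; viability measured as cellular ATP by luminescence; potency means the concentration at half of the fitted maximal effect; compound exposure lasted 48 h before reading; on the % scale 0 is the no-effect control and ±100 the full control effect; nearly all actives have a fitted effect of over 60% in size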
Giardia FBPA inh-2: confirmation of Giardia fructose-bisphosphate aldolase inhibitors. shares compounds with Giardia FBPA inh-1. purified Giardia aldolase enzyme activity, qHTS. AID 2787. 1,500 tested, 5% active. Potency, µM (top dose mostly 57.5 µM), without a hit: top-dose activity change, negative = inhibition, actives largely listed as inhibitors; further: potency means the concentration at half of the fitted maximal effect; on the % scale 0 is the no-effect control and ±100 the full control effect; nearly all actives have a fitted effect of over 45% in size
Rabbit FBPA inh: blocks rabbit muscle aldolase in Giardia aldolase selectivity test. Potency, µM (top dose mostly 57.5 µM), for the others: at the top dose activity, negative = inhibition, hits mostly inhibitors. shares compounds with Giardia FBPA inh-1. 1,500 tested, 4% active. Rabbit muscle FBPA enzyme inhibition, selectivity counter-screen. AID 2794; further: potency means the concentration at half of the fitted maximal effect; on the % scale 0 is the no-effect control and ±100 the full control effect; nearly all actives have a fitted effect of over 60% in size
Target sequence (P00883 whole entry, looked up): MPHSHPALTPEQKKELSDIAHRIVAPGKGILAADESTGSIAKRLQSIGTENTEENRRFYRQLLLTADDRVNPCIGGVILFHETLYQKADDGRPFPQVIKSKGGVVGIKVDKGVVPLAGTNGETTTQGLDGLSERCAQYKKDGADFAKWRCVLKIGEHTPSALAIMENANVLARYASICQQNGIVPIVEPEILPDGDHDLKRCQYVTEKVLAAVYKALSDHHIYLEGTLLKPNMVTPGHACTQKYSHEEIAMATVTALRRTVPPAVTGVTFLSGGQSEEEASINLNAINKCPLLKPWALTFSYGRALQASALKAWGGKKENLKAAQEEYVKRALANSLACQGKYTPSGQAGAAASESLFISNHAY
GAPDH counter: counter-screen for Giardia aldolase inhibitors: GAPDH coupling enzyme. shares compounds with Giardia FBPA inh-1. GAPDH coupling enzyme counterscreen, biochemical, qHTS. Potency, µM (series often up to 57.5 µM), for inactives: top-dose activity change, negative = inhibition, usual class: inhibitors. 1,500 tested, 6% active; further: potency means the concentration at half of the fitted maximal effect; on the % scale 0 is the no-effect control and ±100 the full control effect; nearly all actives have a fitted effect of over 55% in size
Starred values were filed as active, the others as inactive; [ ] = another dose, or the depositor's remark. The sample as a whole holds a higher share of hits than the screen did. Unless noted, the call rests on the fitted dose curve; in most records, active means well fitted curve in the direction sought with a large enough effect; inconclusive means small, poorly fitted or top-dose-only effect, or another doubt; inactive means no such curve, though single readings can be large; an effect the other way counts as inactive or inconclusive.

COc1cccc(NC(=S)Nc2ccc(O)cc2)c1 was read as Cycloheximide cs 32*, Giardia FBPA inh-1 18µM*, LmPK inh 3%, Shiga toxin inh 79*, Tb PYK inh -17%, RE007 growth inh -9%, Giardia growth 19%, Mammal cell tox 2%, Giardia FBPA inh-2 -24%, Rabbit FBPA inh -15% and GAPDH counter -19%.
For CCn1nc(C)c(/C=N/NC(=O)Cn2nc(C)cc2C)c1C the results were Cycloheximide cs 4, Giardia FBPA inh-1 4%, LmPK inh 2%, Shiga toxin inh 31, Tb PYK inh 0% and RE007 growth inh 0%.
`O=C(N/N=C/c1ccc[nH]1)c1cc(-c2ccc(Cl)cc2)nc2ccccc12` gave Cycloheximide cs 9, Giardia FBPA inh-1 -10%, LmPK inh 0%, Shiga toxin inh 10, Tb PYK inh -4% and RE007 growth inh 5%.
O=C(Cn1cnc2ccccc21)N/N=C/C(Br)=C/c1ccccc1 was read as Cycloheximide cs 5, Giardia FBPA inh-1 2%, LmPK inh 2%, Shiga toxin inh -1, Tb PYK inh -2% and RE007 growth inh -12%.
For CCN(CC)S(=O)(=O)c1ccc(C(=O)Nc2nnc(COC)o2)cc1 the results were Cycloheximide cs -2, Giardia FBPA inh-1 18µM*, LmPK inh 7%, Shiga toxin inh 12, Tb PYK inh 0%, RE007 growth inh 3%, Giardia growth 9%, Mammal cell tox 16%, Giardia FBPA inh-2 6%, Rabbit FBPA inh 18% and GAPDH counter 19%.
For CCn1c(O)c(C#N)c(C)cc1=O the results were Cycloheximide cs 1, Giardia FBPA inh-1 13µM*, LmPK inh 4%, Shiga toxin inh -8, Tb PYK inh 0%, RE007 growth inh -3%, Giardia growth inconclusive, Mammal cell tox 28%, Giardia FBPA inh-2 inconclusive, Rabbit FBPA inh inconclusive and GAPDH counter inconclusive.
`CCc1ccc(Nc2n[n+](-c3ccccc3)c(-c3ccc(N(CC)CC)cc3)s2)cc1` gave Cycloheximide cs 35*, Giardia FBPA inh-1 25µM*, LmPK inh -2%, Shiga toxin inh 51*, Tb PYK inh -6%, RE007 growth inh -1%, Giardia growth 4%, Mammal cell tox inconclusive, Giardia FBPA inh-2 4%, Rabbit FBPA inh 5% and GAPDH counter 6%.
For O=C(Nc1n[nH]c(=S)s1)c1ccco1 the results were Cycloheximide cs 1, Giardia FBPA inh-1 7.1µM*, LmPK inh -14%, Shiga toxin inh 3, Tb PYK inh inconclusive, RE007 growth inh 11%, Giardia growth -5%[38.3 µM], Mammal cell tox 4%, Giardia FBPA inh-2 40µM*, Rabbit FBPA inh -12% and GAPDH counter -21%.
Oc1ccccc1CNc1cccc2cccnc12 was read as Cycloheximide cs 45*, Giardia FBPA inh-1 6.3µM*, LmPK inh -1%, Shiga toxin inh 62*, Tb PYK inh -8%, RE007 growth inh -15%, Giardia growth -28%, Mammal cell tox -8%, Giardia FBPA inh-2 -20%, Rabbit FBPA inh -8% and GAPDH counter -2%.
For O=C(O)COc1ccccc1C(Nc1cccnc1)c1cc(Cl)c2cccnc2c1O (configuration not stated) the results were Cycloheximide cs -3, Giardia FBPA inh-1 18µM*, LmPK inh -2%, Shiga toxin inh 18, Tb PYK inh 30%, RE007 growth inh 13%, Giardia growth 30%, Mammal cell tox 11%, Giardia FBPA inh-2 -16%, Rabbit FBPA inh -6% and GAPDH counter 3%.
`CCOc1ccc(NS(=O)(=O)c2ccc(C(=O)NCC(c3ccc(OC)cc3)N3CCOCC3)cc2)cc1` (configuration not stated) gave Tb PYK inh -5% and RE007 growth inh 0%.
For CCOC(=O)C(C)Sc1nc(-c2ccccn2)ncc1OC (configuration not stated) the results were Cycloheximide cs 12, Giardia FBPA inh-1 16µM*, LmPK inh -2%, Shiga toxin inh 2, Tb PYK inh -4%, RE007 growth inh 10%, Giardia growth inconclusive, Mammal cell tox -28%, Giardia FBPA inh-2 -12%, Rabbit FBPA inh -11% and GAPDH counter inconclusive.
Screening COc1ccc(/C=C/C(=O)Nc2ccc3nc4c(c(Nc5ccc(OC)c(OC)c5)c3c2)CCCC4)cc1 returned Tb PYK inh 2%.
`CC(=O)N1c2ccccc2N=C(c2ccc3c(c2)OCO3)C1C(=O)NCc1ccccc1` (configuration not stated) gave RE007 growth inh -7%.
For CCCCn1nnnc1C(c1ccccc1)N1CCN(c2cc(C)ccc2C)CC1 (configuration not stated) the results were Tb PYK inh -2% and RE007 growth inh 2%.
Screening COc1cccc(/C=C/C(=O)Nc2ccc(OC)nc2)c1 returned Cycloheximide cs 30*, Giardia FBPA inh-1 22µM*, LmPK inh 4%, Shiga toxin inh 88*, Tb PYK inh -2%, RE007 growth inh -9%, Giardia growth inconclusive, Mammal cell tox -8%, Giardia FBPA inh-2 -19%, Rabbit FBPA inh -1% and GAPDH counter -9%.
`COc1ccc(/C=N/NC2=NS(=O)(=O)c3ccccc32)cc1OC` gave Cycloheximide cs -2, Giardia FBPA inh-1 10µM*, LmPK inh 7%, Shiga toxin inh -13, Tb PYK inh -3%, RE007 growth inh 3%, Giardia growth 11%[10.4 µM], Mammal cell tox 27%, Giardia FBPA inh-2 13%, Rabbit FBPA inh 12% and GAPDH counter -7%.
